In PubChem BioAssay (NCI):
This is part of a sample that, as a whole, favours compounds with a hit. Of some 83,000 tested, about 20% had one in any assay.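 Note: values are percent growth. 100 is the growth of untreated cells, values between 100 and 0 indicate rising inhibition; between -100 and 0 indicates cell death.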 The source made the active and inactive calls. The calls were made as follows: active = growth percent below 10; inactive = the rest.

These compounds were tested on T-47D breast (assay: NCI-60 one-dose screen, 48 h (100 = growth as untreated, 0 = no growth, -100 = all killed)). Conditions: 10 µM unless noted.
COc1ccc(-c2c(N)n[nH]c2-c2cc3c(c(OC)c2OC)OCO3)cc1 was tested, and the growth was 106% (inactive).
With COc1cc(-c2nn(-c3cccc(NC(=O)c4cccc(C(F)(F)F)c4)c3)cc2-c2ccncc2)ccc1Cl the growth was 29% (inactive).
With Clc1ccc(-c2nc3ccccc3s2)cc1Cl the growth was 61.3% (inactive).
Fc1ccc(CNCCNc2ncnc3c2cnn3-c2ccccc2)cc1 was tested, and the growth was 83.7% (inactive).
In the case of COc1ccc(-n2c(=O)sc3c(Cl)nc(C)nc32)c(OC)c1, the growth is reported as 84.7% (inactive).
With O=C(O)c1nc(-c2ccccc2)oc1N1CCOCC1 the growth was 82.9% (inactive).
For COc1ccc(C2C=C(c3ccc(N)cc3)N=C3SC=CN32)cc1OC (configuration not stated), the growth was 102% (inactive).
For O=S(=O)(NCCNc1nccc(-c2c(-c3ccc(O)cc3)nc3sccn23)n1)c1cccc2ccccc12, the growth was 94.4% (inactive).
With O=S(=O)(NCCNc1nccc(-c2c(-c3ccc(F)cc3)nc3sccn23)n1)c1ccc(F)cc1 the growth was 60.1% (inactive).
In the case of COc1ccc(/C=C2\CN(Cc3cn(CCNc4ccnc5cc(Cl)ccc45)nn3)C/C(=C\c3ccc(OC)c(OC)c3)C2=O)cc1OC, the growth is reported as 32.9% (inactive).
For Cc1ccc(S(=O)(=O)c2nc(-c3ccccc3)oc2S(C)(=O)=O)cc1, the growth was -42.6% (active).
COc1ccc(C2=Nn3c(nnc3-n3nc(C)cc3C)SC2)cc1 was tested, and the growth was 77.6% (inactive).
With O=C(O)/C=C/C(=O)c1ccc(Cl)cc1 the growth was 95.5% (inactive).
For Cc1ccc(S(=O)(=O)NCCNc2nccc(-c3c(-c4ccc(O)cc4)nc4sccn34)n2)cc1, the growth was 85% (inactive).
In the case of C=C1CCC[C@]2(C)CCC[C@H](C)[C@@H](OC(C)=O)[C@@H]3OC(=O)C(=C)[C@@H]3C[C@H]1O2, the growth is reported as 76.4% (inactive).
For Cc1cc(N)n(S(=O)(=O)c2oc(-c3ccccc3)nc2C#N)n1, the growth was 71% (inactive).
In the case of COc1ccc(-c2cc3c(OC)c(OC)c(OC)cc3oc2=O)cc1, the growth is reported as 42.2% (inactive).
With COc1ccc(OC)c(C2OC(c3ccc4ccccc4c3O)=NN2C(C)=O)c1 (configuration not stated) the growth was 63.7% (inactive).
With Cc1ccc(NS(=O)(=O)c2cc(C)ccc2C)cc1 the growth was 47.9% (inactive).
With COc1cc(-c2nn(-c3cccc(NC(=O)c4ccccc4)c3)cc2-c2ccncc2)ccc1Cl the growth was 21.8% (inactive).
O=C(Nc1cccc(-n2cc(-c3ccncc3)c(-c3ccc(Cl)c(O)c3)n2)c1)Nc1ccc(Cl)c(Cl)c1 was tested, and the growth was 23% (inactive).
In the case of O=S(=O)(NCCNc1nccc(-c2c(-c3cccc(O)c3)nc3sccn23)n1)c1ccc(F)cc1, the growth is reported as 85.3% (inactive).
With O=C(Nc1ccc2c(c1)OCCO2)C(=O)c1c[nH]c2ccccc12 the growth was 42.7% (inactive).
CCCCCCCC/C=C/CCCCCCCC1=NC(C)(C)CN1C(C)(C)CO was tested, and the growth was -10.2% (active).
For COc1ccc(-n2c(=S)sc3c(Cl)nc(C)nc32)c(OC)c1, the growth was 51.3% (inactive).
CCOC(=O)c1cn2c3c(cc(C)cc3c1=O)C(=O)/C(=C/c1ccccc1)C2 was tested, and the growth was 81.7% (inactive).
CN(C)CC(C(=O)c1ccccc1)c1ccccc1 (configuration not stated) was tested, and the growth was 66.6% (inactive).
NC(=O)CCCN1C/C(=C\c2ccccc2)C(=O)c2ccccc21 was tested, and the growth was 83.2% (inactive).
For COc1ccc(Nc2nn3c(C)cc(C)nc3c2C(=O)Nc2ccc(C)cc2)c(OC)c1, the growth was 87.7% (inactive).
With COc1cc(-c2nn(-c3cccc(NC(=O)c4ccc(Cl)c(C(F)(F)F)c4)c3)cc2-c2ccncc2)ccc1Cl the growth was 26.2% (inactive).
COc1cc(-c2nc(-c3nc4ccc(Cl)cc4[nH]3)cc3c2[nH]c2ccccc23)cc(OC)c1OC was tested, and the growth was 54.2% (inactive).
With Cc1c(C(N)=O)sc2c1c(=O)n(Cc1ccccc1)c1nnc(Nc3ccccc3)n21 the growth was 89% (inactive).
O=c1c2sc3ncccc3c2nnn1-c1ccccc1 was tested, and the growth was 85.4% (inactive).
For CCCCCCCC[C@@H](O)CC(=O)N[C@@H](CC(N)=O)C(=O)N[C@@H](CCC(N)=O)C(=O)N[C@@H](CC(=O)c1cc(C)cc(O)c1C(=O)c1c(O)cccc1O)CC(C)C, the growth was -3.58% (active).
In the case of COc1cc(/C(C#N)=C/c2ccc3c(c2OC)OCO3)cc2c1OCO2, the growth is reported as 52.7% (inactive).
In the case of COc1ccc(Nc2[nH]n3c(=O)cc(C)nc3c2C(N)=O)c(OC)c1, the growth is reported as 79.8% (inactive).
For Fc1ccc(Nc2nc(NCCNc3ccnc4cc(Cl)ccc34)nc(N3CCOCC3)n2)cc1, the growth was 83.3% (inactive).
CN(C)c1oc(C2OC2c2ccccc2)nc1C#N (configuration not stated) was tested, and the growth was 89.5% (inactive).

These compounds were tested on BT-549 breast in the same assay as above. Conditions: 10 µM unless noted.
COc1ccc(-c2c(N)n[nH]c2-c2cc3c(c(OC)c2OC)OCO3)cc1 was tested, and the growth was 101% (inactive).
For COc1cc(-c2nn(-c3cccc(NC(=O)c4cccc(C(F)(F)F)c4)c3)cc2-c2ccncc2)ccc1Cl, the growth was 26% (inactive).
With Clc1ccc(-c2nc3ccccc3s2)cc1Cl the growth was 97.4% (inactive).
In the case of Fc1ccc(CNCCNc2ncnc3c2cnn3-c2ccccc2)cc1, the growth is reported as 102% (inactive).
In the case of COc1ccc(-n2c(=O)sc3c(Cl)nc(C)nc32)c(OC)c1, the growth is reported as 91.6% (inactive).
In the case of O=C(O)c1nc(-c2ccccc2)oc1N1CCOCC1, the growth is reported as 97.5% (inactive).
For Cn1c(=O)c2[nH]c(C3CC=CCC3)nc2n(C)c1=O (configuration not stated), the growth was 108% (inactive).
For COc1ccc(C2C=C(c3ccc(N)cc3)N=C3SC=CN32)cc1OC (configuration not stated), the growth was 108% (inactive).
O=S(=O)(NCCNc1nccc(-c2c(-c3ccc(O)cc3)nc3sccn23)n1)c1cccc2ccccc12 was tested, and the growth was 108% (inactive).
O=S(=O)(NCCNc1nccc(-c2c(-c3ccc(F)cc3)nc3sccn23)n1)c1ccc(F)cc1 was tested, and the growth was 92.2% (inactive).
For COc1ccc(/C=C2\CN(Cc3cn(CCNc4ccnc5cc(Cl)ccc45)nn3)C/C(=C\c3ccc(OC)c(OC)c3)C2=O)cc1OC, the growth was -31.6% (active).
With Cc1ccc(S(=O)(=O)c2nc(-c3ccccc3)oc2S(C)(=O)=O)cc1 the growth was 53.4% (inactive).
In the case of COc1ccc(C2=Nn3c(nnc3-n3nc(C)cc3C)SC2)cc1, the growth is reported as 18.6% (inactive).
With O=C(O)/C=C/C(=O)c1ccc(Cl)cc1 the growth was 98.1% (inactive).
In the case of Cc1ccc(S(=O)(=O)NCCNc2nccc(-c3c(-c4ccc(O)cc4)nc4sccn34)n2)cc1, the growth is reported as 106% (inactive).
For C=C1CCC[C@]2(C)CCC[C@H](C)[C@@H](OC(C)=O)[C@@H]3OC(=O)C(=C)[C@@H]3C[C@H]1O2, the growth was 48.1% (inactive).
In the case of Cc1cc(N)n(S(=O)(=O)c2oc(-c3ccccc3)nc2C#N)n1, the growth is reported as 101% (inactive).
COc1ccc(-c2cc3c(OC)c(OC)c(OC)cc3oc2=O)cc1 was tested, and the growth was 57.5% (inactive).
COc1ccc(OC)c(C2OC(c3ccc4ccccc4c3O)=NN2C(C)=O)c1 (configuration not stated) was tested, and the growth was 84.4% (inactive).
Cc1ccc(NS(=O)(=O)c2cc(C)ccc2C)cc1 was tested, and the growth was 39.1% (inactive).
In the case of COc1cc(-c2nn(-c3cccc(NC(=O)c4ccccc4)c3)cc2-c2ccncc2)ccc1Cl, the growth is reported as 1.29% (active).
With O=C(Nc1cccc(-n2cc(-c3ccncc3)c(-c3ccc(Cl)c(O)c3)n2)c1)Nc1ccc(Cl)c(Cl)c1 the growth was 34.4% (inactive).
O=S(=O)(NCCNc1nccc(-c2c(-c3cccc(O)c3)nc3sccn23)n1)c1ccc(F)cc1 was tested, and the growth was 79.3% (inactive).
With O=C(Nc1ccc2c(c1)OCCO2)C(=O)c1c[nH]c2ccccc12 the growth was 44.2% (inactive).
CCCCCCCC/C=C/CCCCCCCC1=NC(C)(C)CN1C(C)(C)CO was tested, and the growth was 76.3% (inactive).
With COc1ccc(-n2c(=S)sc3c(Cl)nc(C)nc32)c(OC)c1 the growth was 90.8% (inactive).
CCOC(=O)c1cn2c3c(cc(C)cc3c1=O)C(=O)/C(=C/c1ccccc1)C2 was tested, and the growth was 84.3% (inactive).
For CN(C)CC(C(=O)c1ccccc1)c1ccccc1 (configuration not stated), the growth was 23.3% (inactive).
In the case of NC(=O)CCCN1C/C(=C\c2ccccc2)C(=O)c2ccccc21, the growth is reported as 93.7% (inactive).
For COc1ccc(Nc2nn3c(C)cc(C)nc3c2C(=O)Nc2ccc(C)cc2)c(OC)c1, the growth was 96.2% (inactive).
COc1cc(-c2nn(-c3cccc(NC(=O)c4ccc(Cl)c(C(F)(F)F)c4)c3)cc2-c2ccncc2)ccc1Cl was tested, and the growth was 49.7% (inactive).
With COc1cc(-c2nc(-c3nc4ccc(Cl)cc4[nH]3)cc3c2[nH]c2ccccc23)cc(OC)c1OC the growth was 70.8% (inactive).
With Cc1c(C(N)=O)sc2c1c(=O)n(Cc1ccccc1)c1nnc(Nc3ccccc3)n21 the growth was 123% (inactive).
With O=c1c2sc3ncccc3c2nnn1-c1ccccc1 the growth was 108% (inactive).
CCCCCCCC[C@@H](O)CC(=O)N[C@@H](CC(N)=O)C(=O)N[C@@H](CCC(N)=O)C(=O)N[C@@H](CC(=O)c1cc(C)cc(O)c1C(=O)c1c(O)cccc1O)CC(C)C was tested, and the growth was -1.45% (active).
With COc1cc(/C(C#N)=C/c2ccc3c(c2OC)OCO3)cc2c1OCO2 the growth was 71.7% (inactive).
In the case of COc1ccc(Nc2[nH]n3c(=O)cc(C)nc3c2C(N)=O)c(OC)c1, the growth is reported as 95.3% (inactive).
Fc1ccc(Nc2nc(NCCNc3ccnc4cc(Cl)ccc34)nc(N3CCOCC3)n2)cc1 was tested, and the growth was 81.9% (inactive).
For CN(C)c1oc(C2OC2c2ccccc2)nc1C#N (configuration not stated), the growth was 95.6% (inactive).
